Test results from PubChem BioAssay (NCI).
This is part of a sample that, as a whole, favours compounds with a hit. Of some 83,000 tested, about 20% had one in any assay.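 96-well plates, one dose, 48 hours. Percent growth reported; active if below 10.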 A number with no mark means an inactive call. The source made the active and inactive calls.

Test system: NCI/ADR-RES ovarian
Assay: NCI-60 one-dose screen, 48 h (100 = growth as untreated, 0 = no growth, -100 = all killed)
Conditions: 10 µM unless noted

| SMILES | growth |
| --- | --- |
| Fc1cccc(CNc2nc(SCCN3CCOCC3)nc3c2cnn3CC(Cl)c2ccc(Br)cc2)c1 (stereo not drawn) | 23% |
| O=C(Nc1nc2ccc([N+](=O)[O-])cc2s1)Nc1ccc(Cl)cc1Cl | 26.6% |
| Nc1nnc(CS(=O)(=O)c2ccccc2)s1 | 104% |
| CCCCCCCCc1ccc(C(=O)Nc2ccc(C)cc2C(=O)O)cc1 | 94.1% |
| COc1ccc2c(c1)c(-c1cc(N)n3nc(-c4c[nH]c5ccccc45)cc3n1)cn2C | -43.3% (active) |
| Clc1ccc(CNc2nc(SCCN3CCOCC3)nc3c2cnn3CC(Cl)c2ccc(Br)cc2)cc1 (stereo not drawn) | 34.5% |
| CCC(=O)c1cc(C(=O)OC)c2ccc3c4ccccc4ccc3n12 | 76.6% |
| Nc1cc(-c2c[nH]c3ccc(Cl)cc23)nc2cc(-c3c[nH]c4ccccc34)nn12 | -3.2% (active) |
| CCCCNc1ccc2c3c(cccc13)C(=O)N(NCC(O)COc1ccc3c(C)cc(=O)oc3c1)C2=O (stereo not drawn) | 85.8% |
| O=C(OCCOCCO)N(c1cccc(Br)c1)c1nc(SCCN2CCOCC2)nc2c1cnn2CC(Cl)c1ccc(Br)cc1 (stereo not drawn) | 12.3% |
| CCN1C(=O)N(CC)C2NNC(Sc3c(C(=O)O)c4ccccc4n(CC(C)C)c3=O)=NC21 (stereo not drawn) | -27.6% (active) |
| CCN1C(=O)N(CC)C2NNC(Sc3c(C(=O)O)c4ccccc4n(CCC(C)C)c3=O)=NC21 (stereo not drawn) | -35.4% (active) |
| COc1ccc(C(=O)c2cc(C(C)=O)c3c(C)cc(C)cn23)cc1 | 35% |
| O=C(N/N=C/c1ccc(Cl)cc1)c1ccc(OCc2nc3ccc(Cl)cc3[nH]2)cc1 | 45.4% |
| COC(=O)c1cc(C(=O)C(Br)Br)n2c1ccc1c3ccccc3ccc12 | 70.3% |
| O=C(Nc1nc2ccccc2s1)Nc1ccccc1Cl | 76% |
| Oc1ccc(Cl)c(Nc2ncnc3c2cnn3CC(Cl)c2ccc(Br)cc2)c1 (stereo not drawn) | 48% |
| ClC(Cn1ncc2c(Nc3cccc(Br)c3)nc(SCCN3CCOCC3)nc21)c1ccc(Br)cc1 (stereo not drawn) | 0.769% (active) |
| Nc1cc(-c2c[nH]c3ccc(F)cc23)nc2cc(-c3c[nH]c4ccccc34)nn12 | 10.7% |

| SMILES | growth |
| --- | --- |
| O=C1Nc2cc(-c3ccc(NS(=O)(=O)c4ccc(F)c(Cl)c4)cc3)ccc2/C1=C/c1ccc[nH]1 | 29.7% |
| O=C1CCC(N2C(=O)c3cccc(NCCOCCOCCOCCC(=O)NCCCC(=O)NC(c4ccc5c(c4)OCO5)c4cc(Cl)c5cccnc5c4O)c3C2=O)C(=O)C1 (stereo not drawn) | 92.4% |
| Cn1cc(-c2cc3nc(-c4c[nH]c5ccccc45)cc(N)n3n2)c2ccccc21 | -37.8% (active) |
| CN1C(=O)C(O)(CC(=O)c2cc3ccccc3oc2=O)c2ccccc21 (stereo not drawn) | 98.7% |
| COc1ccc(Nc2nnc(-c3c[nH]c4ccccc34)o2)cc1 | 73.8% |
| Cc1cccc(C)c1Nc1nnc(-c2c[nH]c3ccccc23)o1 | 94.9% |
| Cc1ccc(O)cc1Nc1nc(SCCN2CCOCC2)nc2c1cnn2CC(Cl)c1ccc(Br)cc1 (stereo not drawn) | 7.37% (active) |
| Fc1ccccc1CNc1nc(SCCN2CCOCC2)nc2c1cnn2CC(Cl)c1ccc(Br)cc1 (stereo not drawn) | 33.5% |
| COC(=O)c1cc(C(=O)CBr)n2c1ccc1c3ccccc3ccc12 | 57.4% |
| Oc1ccc(F)c(Nc2nc(SCCN3CCOCC3)nc3c2cnn3CC(Cl)c2ccc(Br)cc2)c1 (stereo not drawn) | 16.4% |
| COC(=O)c1c(C(=O)OC)c2ccc3c4ccccc4ccc3n2c1C(=O)C(C)Br (stereo not drawn) | 37.5% |
| Cc1nn(-c2ccccc2)c2nc(C)n(C(=O)N/N=C/c3cccc([N+](=O)[O-])c3)c(=O)c12 | 93.3% |
| COc1c2c(c(Br)c3c1C(CCc1ccccc1)N(C)CC3)OCO2 (stereo not drawn) | 40% |
| COc1ccc2[nH]cc(-c3cc(N)n4nc(-c5c[nH]c6ccccc56)cc4n3)c2c1 | 27.7% |
| CC(C)(C)C(=O)C1CC(C#N)=C2C=Cc3c(ccc4ccccc34)N21 (stereo not drawn) | 81.9% |
| Oc1ccc(Cl)c(Nc2nc(SCCN3CCOCC3)nc3c2cnn3CC(Cl)c2ccc(Br)cc2)c1 (stereo not drawn) | 13.5% |
| Fc1ccc(F)c(CNc2nc(SCCN3CCOCC3)nc3c2cnn3CC(Cl)c2ccc(Br)cc2)c1 (stereo not drawn) | 22.8% |
| CN1CCN(C(=O)Oc2cc3c(c4ccccc24)[C@H](CCl)CN3C(=O)c2cc3cc(OCCCN4CCC4)ccc3[nH]2)[C@H]2CSSC[C@H]21 | -29.2% (active) |
| Nc1nc(-c2ccccc2)c(N=Nc2ccc(Cl)cc2Cl)s1 | -57% (active) |
